According to PubChem BioAssay AID588683 (Broad Institute, 2011):
Measured potencies and affinities stand elsewhere. The source made the active and inactive calls. How the calls were made is not given here.

These compounds were tested against Kelch-like ECH-associated protein 1 (Homo sapiens) + Nuclear factor erythroid 2-related factor 2 (Homo sapiens) (UniProt Q14145+Q16236) (assay: Keap1-Nrf2 protein-protein interaction inhibitors, dose response, biochemical, fluorescence polarization, cherry-picked samples (AID 588683;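 further: Kelch domain of Keap1 binding a fluorescein-labelled 9mer Nrf2 peptide; more negative means stronger inhibition of peptide binding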)). Conditions: Keap1/Nrf2 peptide fluorescence polarization, plate reader; series mostly up to 26 µM; activity change, negative = inhibition: at the top concentration.
Chain of Kelch-like ECH-associated protein 1 (Homo sapiens) + Nuclear factor erythroid 2-related factor 2 (Homo sapiens) (Q14145 whole entry, looked up, the tested form may be a part): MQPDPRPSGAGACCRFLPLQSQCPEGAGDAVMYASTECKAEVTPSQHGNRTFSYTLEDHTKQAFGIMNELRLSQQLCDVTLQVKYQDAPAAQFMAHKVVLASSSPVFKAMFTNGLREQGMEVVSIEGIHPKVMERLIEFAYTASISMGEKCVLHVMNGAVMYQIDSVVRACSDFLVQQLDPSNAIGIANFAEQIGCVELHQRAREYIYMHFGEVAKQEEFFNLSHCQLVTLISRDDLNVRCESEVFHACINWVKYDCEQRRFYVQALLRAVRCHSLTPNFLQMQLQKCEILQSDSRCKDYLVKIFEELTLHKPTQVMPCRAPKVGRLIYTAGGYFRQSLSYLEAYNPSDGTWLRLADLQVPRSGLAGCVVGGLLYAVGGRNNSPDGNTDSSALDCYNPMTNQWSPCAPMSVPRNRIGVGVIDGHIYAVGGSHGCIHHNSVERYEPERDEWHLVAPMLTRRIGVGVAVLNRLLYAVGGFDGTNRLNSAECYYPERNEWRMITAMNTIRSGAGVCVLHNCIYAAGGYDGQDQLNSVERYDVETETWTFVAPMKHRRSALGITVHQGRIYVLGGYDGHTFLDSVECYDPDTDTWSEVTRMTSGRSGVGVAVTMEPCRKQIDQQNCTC
Chain of Kelch-like ECH-associated protein 1 (Homo sapiens) + Nuclear factor erythroid 2-related factor 2 (Homo sapiens) (Q16236 whole entry, looked up, the tested form may be a part): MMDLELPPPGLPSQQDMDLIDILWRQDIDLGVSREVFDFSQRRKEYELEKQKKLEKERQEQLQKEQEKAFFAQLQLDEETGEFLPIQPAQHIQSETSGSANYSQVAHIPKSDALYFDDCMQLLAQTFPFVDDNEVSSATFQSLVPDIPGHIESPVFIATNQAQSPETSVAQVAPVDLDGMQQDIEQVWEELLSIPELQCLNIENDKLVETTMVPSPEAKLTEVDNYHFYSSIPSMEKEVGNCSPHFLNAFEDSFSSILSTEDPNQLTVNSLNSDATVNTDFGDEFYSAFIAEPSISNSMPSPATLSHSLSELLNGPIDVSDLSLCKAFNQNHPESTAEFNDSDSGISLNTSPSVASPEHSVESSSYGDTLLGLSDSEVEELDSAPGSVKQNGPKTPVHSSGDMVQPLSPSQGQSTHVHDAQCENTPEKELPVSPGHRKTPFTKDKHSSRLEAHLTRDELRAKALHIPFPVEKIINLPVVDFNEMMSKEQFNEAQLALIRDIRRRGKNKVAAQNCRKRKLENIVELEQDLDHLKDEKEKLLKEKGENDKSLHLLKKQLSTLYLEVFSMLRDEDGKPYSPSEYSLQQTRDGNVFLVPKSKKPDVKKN

Activity change, negative = inhibition, inactive:
NC(=O)CC(NC(=O)Cc1cccc2ccccc12)c1ccc(NCc2ccccc2)c([N+](=O)[O-])c1 (stereo not drawn) -0.628%, c1ccc(-c2cn3nc4c(nc3n2)CCCC4)cc1 0.291%, O=C(NCc1ccc(Cl)cc1)c1cc(=O)[nH]c2ccccc12 -0.671%, CC1CCN(C(=O)Cn2cc(C(F)(F)F)ccc2=O)c2ccccc2S1 (stereo not drawn) 2.04%, Cc1ccccc1OCCC(=O)Nc1cc(S(=O)(=O)N2CCCCC2)ccc1N1CCN(C)CC1 2.61%, O=S(=O)(Nc1ncccn1)c1ccc(NC(=S)NCc2cccnc2)cc1 -14.6%, O=C1c2ccccc2-c2onc3ccc(N4CCCC4)c1c23 10.2%, CCCc1nc2oc3cc(OC)ccc3c(=O)c2c(=O)n1Cc1ccco1 -1.14%, CCOC(=O)c1ccc2ncc(C(=O)OCC)c(NCCN(C)C)c2c1 -6.02%, O=c1[nH]c2cc(C(F)(F)F)ccc2n1-c1cc(C(F)(F)F)ccc1O -8.84%, O=C1c2cccc3c(N4CCCCC4)ccc(c23)C(=O)N1c1cccc(O)c1 38.4%, CC(=O)N1CCN(S(=O)(=O)c2cccc(C(=O)NNC(=O)c3ccc(Br)cc3)c2)CC1 -2.07%, CNc1nnc(SCC(=O)c2cc(C)n(C3CC3)c2C)s1 18.2%, Cc1cnc(NC(=O)Cc2ccc(S(=O)(=O)N3CCOCC3)s2)s1 12.2%, NC(=O)C1CCN(C2=C(Cl)C(=O)c3ccccc3C2=O)CC1 -5.27%, COc1ccc(N=Nc2nc3ccc(Br)cc3n2C)cc1 -21.9%, Cc1ccc(C)c(N2CCN(C(=O)c3cc4ccccn4n3)CC2)c1 -1.58%, Cc1cccc(NS(=O)(=O)c2ccc(C)c(C(=O)NCC(c3ccccc3)N(C)C)c2)c1 (stereo not drawn) 11%, COC(=O)c1cc(N2CCN(C)CC2)nc2ccccc12 -11.7%, O=C1C(=Cc2ccco2)CCC1=Cc1ccco1 24.2%, O=C1C=CC(=O)c2c(O)c(N3CCN(CCOCCO)CC3)c(Br)c(O)c21 -12.2%, COc1cccc(NC(=O)CN(C)CC(=O)NCc2ccco2)c1 -0.293%, Cc1cc(=O)c2c([nH]1)c(C)cc1[nH]c(C)c(C)c12 -9.52%, Clc1ccc(C2=CC(c3ccco3)n3ncnc3N2)cc1 (stereo not drawn) -20.5%, COc1cc2c3nnc(-c4ccc(F)cc4)c-3cn(Cc3ccccc3)c2cc1OC 124%, O=C(NNC(=O)c1ccc(Br)o1)c1csc(N2CCOCC2)n1 -2.33%, COc1ccc(C2N3CC4(C)CN2CC(C)(C3)C4O)cc1 (stereo not drawn) -6.86%, CC(C(=O)O)N1C(=O)/C(=C/C=C/c2ccco2)SC1=S (stereo not drawn) 14.5%, N=c1c(C(=O)NC2CCCC2)cc2c(=O)n3ccccc3nc2n1Cc1ccccc1 -5.93%, N/C(Cc1cccc2ccccc12)=N\O -1.95%, C=CCn1ccc(=NC=C(C#N)C#N)c2ccccc21 45.1%, COc1cc2c3nnc(-c4ccc(F)cc4)c-3cn(Cc3ccc(C)cc3)c2cc1OC 207%, Cc1ccc(NC(=S)NCc2ccc(F)cc2)c(C)c1 17%, O=[N+]([O-])c1cncc([N+](=O)[O-])c1Nc1cccc(O)c1 -4.53%, COCCCNc1nc(N)c([N+](=O)[O-])c(Nc2cc(OC)ccc2OC)n1 0.954%, S=C1SCN(CC2CC2)CN1CC1CC1 -13.5%, Nc1cccc2cc(S(=O)(=O)O)ccc12 -6.55%, Cc1cc(C)c2nc3sc(C(=O)N4CCOCC4)c(N)c3cc2c1 -6.56%
